miR-122 inh: raises miR-122 sensor activity in Huh7 cells | Huh7 psiCHECK-miR122 Renilla luciferase sensor, 48 h | activation, % at 12.5 µM | hit rate 0.14% among 340,000;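 active = mean activation of 30% or more, with every replicate also reaching 30%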;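 note: higher luciferase signal means stronger suppression of miR-122 activity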
Large screens that a line does not name were inactive. The sample as a whole holds a higher share of hits than the screen did.

CC(C)C#Cc1ccc2c(c1)O[C@H](CN(C)C(=O)c1ccccc1)[C@@H](C)CN([C@H](C)CO)S2(=O)=O	none
COc1ccc(NC(=O)N2CCCCN3[C@H](CO)[C@H](c4ccc(C#CCC(C)C)cc4)[C@H]3C2)cc1	miR-122 inh 34
C[C@@H]1CN([C@H](C)CO)S(=O)(=O)c2ccc(C#CC3CCCC3)cc2O[C@@H]1CN(C)CC1CC1	none
COc1cccc(N2CCN(c3ncnc4c3[nH]c3ccc(F)cc34)CC2C)c1 (stereo unspecified)	miR-122 inh 32
COc1ccc(N2CCc3c(C)nc4c(OC)cc(OC)cc4c32)c(OC)c1	miR-122 inh 46.9
CCCCN(CCCC)C(=O)CN(C)S(=O)(=O)c1ccc2c(c1)n(C)c(=O)c(=O)n2C	miR-122 inh 50
CCC(=O)Nc1ccc2c(c1)OC[C@H](C)N(CCC(F)(F)F)C[C@@H](C)[C@@H](OC)CN(C)C2=O	none
C[C@@H]1CN([C@@H](C)CO)C(=O)c2cc(/C=C/c3ccccc3)cnc2O[C@@H]1CN(C)C(=O)C1CCOCC1	none
Cc1ccc(C)c(CSc2nnc(-c3cccnc3)o2)c1	none
COCC(=O)N(C)C[C@@H]1Oc2cc(-c3cccc(F)c3)ccc2S(=O)(=O)N([C@@H](C)CO)C[C@H]1C	none
CO[C@@H]1CN(C)C(=O)c2ccc(NC(C)=O)cc2OC[C@@H](C)N(S(C)(=O)=O)C[C@H]1C	none
C[C@@H]1CN([C@H](C)CO)C(=O)c2cc(C#Cc3ccccn3)cnc2O[C@H]1CN(C)Cc1cccnc1	none
CNC[C@H]1Oc2cc(C#Cc3cccc(F)c3)ccc2S(=O)(=O)N([C@@H](C)CO)C[C@H]1C	none
Cc1ccc(-c2cnc3c(c2)C(=O)N([C@H](C)CO)C[C@@H](C)[C@H](CN(C)C(=O)Cc2ccncc2)O3)cc1	none
C[C@H]1CN([C@@H](C)CO)S(=O)(=O)c2ccc(C#CC3CC3)cc2O[C@H]1CN(C)Cc1ccccn1	none
Cc1ccc(S(=O)(=O)N(C)C[C@@H]2Oc3ncc(-c4cccc(F)c4)cc3C(=O)N([C@H](C)CO)C[C@@H]2C)cc1	none
C[C@H](CO)N1C[C@H](C)[C@H](CN(C)CC2CCOCC2)Oc2ncc(C#Cc3cccc(F)c3)cc2C1=O	none
COc1ccc(S(=O)(=O)N(C)C[C@H]2Oc3cc(-c4ccccc4OC)ccc3S(=O)(=O)N([C@H](C)CO)C[C@H]2C)cc1	none
COc1ccc(NS(=O)(=O)c2cc(NC(=O)c3ccc(F)cc3)ccc2OC)cc1	none
COCC(=O)N(C)C[C@@H]1Oc2ncc(C#Cc3ccncc3)cc2C(=O)N([C@@H](C)CO)C[C@H]1C	none
COCC(=O)N(C)C[C@H]1Oc2cc(-c3ccccc3)ccc2S(=O)(=O)N([C@H](C)CO)C[C@H]1C	none
C[C@H]1CN([C@@H](C)CO)S(=O)(=O)c2ccc(-c3cccc(C#N)c3)cc2O[C@H]1CN(C)Cc1ccccn1	none
C[C@H](CO)N1C[C@H](C)[C@H](CN(C)C(=O)CN(C)C)Oc2ncc(C#CC3(O)CCCC3)cc2C1=O	none
CCN(Cc1ccccc1)C(=O)c1[nH]c2ccc(OC)cc2c1C	none
Nc1cccc2nc3ccccc3cc12	miR-122 inh 51
CCCN1C[C@@H](C)[C@H](OC)CN(C)C(=O)c2ccc(NC(=O)COC)cc2OC[C@@H]1C	none
COc1cccc(NC(=O)N(C)C[C@@H]2Oc3cc(C#Cc4ccccc4)ccc3S(=O)(=O)N([C@H](C)CO)C[C@@H]2C)c1	none
O=C(C1CCCCC1)N1C[C@@H]2[C@H](c3ccccc31)[C@H](CO)N2Cc1ccccc1Cl	miR-122 inh 40
CSc1cccc(NS(=O)(=O)c2ccccc2)c1	miR-122 inh 35
C/C=C/c1ccc2c(c1)O[C@@H](CN(C)C(=O)c1cccnc1)[C@H](C)CN([C@@H](C)CO)S2(=O)=O	none
CC(C)(CNC(=S)NCCc1ccccc1)CNC(=S)NCCc1ccccc1	none
Cc1ccc(-c2cnc3c(c2)C(=O)N([C@@H](C)CO)C[C@@H](C)[C@H](CN(C)C(=O)Cc2cccnc2)O3)cc1	none
C[C@H]1CN([C@@H](C)CO)C(=O)c2cccc(NC(=O)Nc3ccccc3)c2O[C@@H]1CN(C)Cc1ccc(C(=O)Nc2ccccc2N)cc1	none
C[C@@H]1CN([C@@H](C)CO)C(=O)c2cc(/C=C/c3ccccc3)cnc2O[C@@H]1CN(C)C(=O)c1cccnc1	none
COc1ccc(S(=O)(=O)N(C)C[C@@H]2Oc3cc(-c4cccc(F)c4)ccc3S(=O)(=O)N([C@@H](C)CO)C[C@H]2C)cc1	miR-122 inh 40
O=S(=O)(Nc1cccc2ncccc12)c1cccs1	none
C[C@H]1CN([C@@H](C)CO)S(=O)(=O)c2ccc(-c3ccc(C(=O)N(C)C)cc3)cc2O[C@@H]1CN(C)C	none
C[C@@H]1CN([C@H](C)CO)S(=O)(=O)c2ccc(-c3ccc(C#N)cc3)cc2O[C@H]1CN(C)C(=O)C1CC1	none
COc1ccc2[nH]c(=O)c(COC(=O)c3ccco3)cc2c1	miR-122 inh 31
COCC#Cc1cnc2c(c1)C(=O)N([C@H](C)CO)C[C@@H](C)[C@H](CN(C)C(=O)Nc1ccccc1OC)O2	none
C[C@H](O)C#Cc1ccc2c(c1)O[C@@H](CN(C)C(=O)c1ccncc1)[C@@H](C)CN([C@@H](C)CO)S2(=O)=O	none
COCC(=O)N(C)C[C@H]1Oc2cc(-c3ccc(C#N)cc3)ccc2S(=O)(=O)N([C@@H](C)CO)C[C@H]1C	miR-122 inh 51
C[C@@H]1CN([C@@H](C)CO)S(=O)(=O)c2ccc(C#Cc3ccccc3)cc2O[C@H]1CN(C)C(=O)Nc1ccc2c(c1)OCO2	none
CCCNC(=O)N(C)C[C@@H]1Oc2ncc(C#C[C@@H](C)O)cc2C(=O)N([C@H](C)CO)C[C@@H]1C	none
CCCN(C)C[C@H]1Oc2cc(C#CCN(C)C)ccc2S(=O)(=O)N([C@H](C)CO)C[C@H]1C	none
COCC(=O)N(C)C[C@H]1Oc2cc(Br)ccc2S(=O)(=O)N([C@H](C)CO)C[C@@H]1C	none
C[C@H](O)C#Cc1ccc2c(c1)O[C@H](CN(C)C(=O)c1ccncc1)[C@@H](C)CN([C@@H](C)CO)S2(=O)=O	none
COCC(=O)Nc1ccc2c(c1)OC[C@H](C)N(C(C)=O)C[C@@H](C)[C@H](OC)CN(C)C2=O	none
C[C@@H]1CN([C@H](C)CO)C(=O)c2cc(-c3cccnc3)cnc2O[C@H]1CN(C)S(C)(=O)=O	none
COCC(=O)N(C)C[C@H]1Oc2ncc(C#Cc3ccncc3)cc2C(=O)N([C@@H](C)CO)C[C@H]1C	none
C[C@H](CO)N1C[C@H](C)[C@@H](CN(C)Cc2cccnc2)Oc2cc(C#C[C@@H](C)O)ccc2S1(=O)=O	none
O=C(Nc1ccc(F)cc1)N1CCCCN2[C@H](CO)[C@@H](c3ccc(C#Cc4ccccc4)cc3)[C@H]2C1	miR-122 inh 34.2

Compound activity: PubChem BioAssay, Broad Institute
